The nature of assay [1]: ATG_GLI_CIS: Attagene CIS-FACTORIAL HepG2 Assay for human Zinc Finger Protein GLI1 (AID 2282945). The following applies: HepG2, Attagene cis-factorial reporter mRNA, GLI element; actives raise or lower the signal. The method in brief:
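Bidirectional curve fits relative to DMSO, using reporter mRNA levels from RT-PCR plus capillary electrophoresis. Cells were HepG2 transiently carrying cis-regulated reporter constructs, harvested 24 h after dosing.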

Assay [2] in a line: ATG_ISRE_CIS: Attagene CIS-FACTORIAL HepG2 Assay for human Interferon Regulatory Factor 1 (IRF1) binding to an Interferon-Stimulated Response Element (ISRE) (AID 2282948). Particulars: HepG2 ISRE cis-reporter (Attagene), mRNA transcription readout; actives raise or lower the signal. The method, boiled down:
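Read-out: fluorescent RT-PCR products resolved by capillary electrophoresis, reporting endogenous transcription factor activity via ISRE-driven reporter mRNA in transfected HepG2 cells dosed for 24 h; gain or loss fitted relative to DMSO.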

Assay [3] in a line: ATG_M_32_CIS: Attagene CIS-FACTORIAL HepG2 Assay for M32 Transcription Factor (Internal Marker) (AID 2282949).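 Further: background control marker of the multiplexed CIS panel rather than a real target.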 The following applies: HepG2 Attagene cis-factorial M32 reporter, mRNA; actives raise or lower the signal. The method, boiled down: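 Using DMSO as baseline, bidirectional curve fits were applied to reporter mRNA signals. These came from transiently transfected HepG2 cells exposed for 24 h, with RNA analysed by RT-PCR, FAM primer extension, HpaI digestion and CE.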

The nature of assay [4]: ATG_M_06_CIS: Attagene CIS-FACTORIAL HepG2 Assay for M06 Transcription Factor (Internal Marker) (AID 2282950). Particulars: HepG2 Attagene CIS-FACTORIAL M06 internal marker reporter; actives raise or lower the signal. The method, boiled down:
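Steps: transfect HepG2 with multiplexed cis-element reporter constructs; dose chemical 24 h; extract RNA with DNase treatment; reverse-transcribe, PCR-amplify, 6-FAM label, HpaI digest; separate fragments by capillary electrophoresis. Activity fitted both directions versus DMSO.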

In assay [5] the target is Hypoxia-inducible factor 1-alpha (Homo sapiens) (UniProt Q16665). Nature of the assay: ATG_HIF1a_CIS: Attagene CIS-FACTORIAL HepG2 Assay for human Hypoxia Inducible Factor 1 (HIF1A) (AID 2282951). The following applies: HepG2 Attagene cis-factorial HIF1a reporter transcription; actives raise or lower the signal. The method in brief:
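HepG2, transient cis-reporter library, 24 h dosing. RNA → RT (oligo dT) → PCR → 6-FAM primer extension → HpaI → CE. Bidirectional curve fit vs DMSO.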

For assay [6], the target named is Heat shock factor protein 1 (Homo sapiens) (UniProt Q00613). Nature of the assay: ATG_HSE_CIS: Attagene CIS-FACTORIAL HepG2 Assay for human Heat Shock Transcription Factor 1 (HSE) (AID 2282953). Particulars: HepG2 HSE cis-reporter, Attagene RNA transcription; actives raise or lower the signal. The method in brief:
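Cells were transfected with cis-element-driven reporter constructs, dosed for 24 h, then total RNA was reverse-transcribed and reporter cDNA amplified, FAM-labelled and digested with HpaI. Fragments were resolved by capillary electrophoresis; gain or loss was fitted against DMSO.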

Assay [7] is described as follows: ATG_MRE_CIS: Attagene CIS-FACTORIAL HepG2 Assay for human Metal Responsive Element (MRE) (AID 2282954). Particulars: HepG2 MRE cis-reporter transcription, Attagene multiplex; actives raise or lower the signal. The method in brief:
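Multiplexed cis-reporter assay in human HepG2 liver cells, 24 h incubation with test chemical. Reporter transcripts measured by RT-PCR and capillary electrophoresis; values from bidirectional curve fitting versus DMSO.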

Assay [8] can be described thus: ATG_PBREM_CIS: Attagene CIS-FACTORIAL HepG2 Assay for human Phenobarbital-responsive Enhancer Module (PBREM) (AID 2282955). Particulars: HepG2 PBREM cis-reporter, Attagene multiplexed transcription; actives raise or lower the signal. The method, boiled down:
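HepG2, transient MRTU transfection, 24 h dosing; RNA → oligo(dT) RT → PCR → 6-FAM extension → HpaI → CE. Bidirectional fit vs DMSO.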

The target in assay [9] is Paired box protein Pax-6 (Homo sapiens) (UniProt P26367). Put plainly: ATG_Pax6_CIS: Attagene CIS-FACTORIAL HepG2 Assay for human Paired Box 6 (PAX6) (AID 2282956). Particulars: HepG2 CIS-FACTORIAL PAX6 reporter transcription, RNA readout; actives raise or lower the signal. The method, boiled down:
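Readout: reporter transcript fluorescence after RT-PCR and capillary electrophoresis. Cells: HepG2, transiently transfected with cis-regulated MRTUs. Exposure 24 h. Gain or loss of signal fitted bidirectionally relative to DMSO.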

Assay [10] can be described thus: ATG_PXRE_CIS: Attagene CIS-FACTORIAL HepG2 Assay for human Pregnane X Receptor Element (PXRE) (AID 2282957). The following applies: HepG2 Attagene CIS-FACTORIAL PXRE reporter, mRNA; actives raise or lower the signal. The method, boiled down:
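Using HepG2 transfected with multiple reporter transcription units, endogenous factor-driven transcription was scored as reporter mRNA after 24 h exposure.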

Assay [11] can be described thus: ATG_PPRE_CIS: Attagene CIS-FACTORIAL HepG2 Assay for human Peroxisome Proliferator-activated Response Element (PPRE) (AID 2282958). Particulars: HepG2 PPRE cis-element reporter, Attagene transcription factor profiling; actives raise or lower the signal. The method, boiled down:
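Transcript-level reporter induction in transfected HepG2 cells after 24 h chemical exposure, quantified by fluorescence from RT-PCR products separated by capillary electrophoresis.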

Assay [12] can be described thus: ATG_RORE_CIS: Attagene CIS-FACTORIAL HepG2 Assay for human RAR-related Orphan Receptor Element (RORE) (AID 2282959). The following applies: HepG2 Attagene cis-factorial RORE reporter, mRNA; actives raise or lower the signal. The method in brief: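 Multiplexed reporter assay measuring mRNA induction from a cis promoter element in transiently transfected HepG2 cells after 24 h treatment. Detection via RT-PCR and capillary electrophoresis fluorescence; DMSO serves as baseline.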

A short description of assay [13]: ATG_Sox_CIS: Attagene CIS-FACTORIAL HepG2 Assay for human SRY-box transcription factor (SOX) (AID 2282960). Particulars: HepG2 Attagene cis-factorial SOX reporter, mRNA; actives raise or lower the signal. The method, boiled down:
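Cells were transfected with reporter constructs under cis-regulatory promoters, then exposed to chemicals for 24 h. Reporter transcripts were quantified by fluorescence after RT-PCR and capillary electrophoresis; activity was fitted in both directions against DMSO.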

The target in assay [14] is Transcription factor Sp1 (Homo sapiens) (UniProt P08047). Nature of the assay: ATG_Sp1_CIS: Attagene CIS-FACTORIAL HepG2 Assay for human Specificity Protein 1 (Sp1) (AID 2282961). The following applies: HepG2 Sp1 cis-reporter transcription, actives raise or lower the signal. The method in brief: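 Measures mRNA induction of an Sp1-linked reporter in HepG2 cells 24 h post-dosing. Multiplexed reporters read by RT-PCR and capillary electrophoresis; DMSO serves as negative control and baseline.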
Sequence of Transcription factor Sp1 (Homo sapiens) (P08047 whole entry, looked up): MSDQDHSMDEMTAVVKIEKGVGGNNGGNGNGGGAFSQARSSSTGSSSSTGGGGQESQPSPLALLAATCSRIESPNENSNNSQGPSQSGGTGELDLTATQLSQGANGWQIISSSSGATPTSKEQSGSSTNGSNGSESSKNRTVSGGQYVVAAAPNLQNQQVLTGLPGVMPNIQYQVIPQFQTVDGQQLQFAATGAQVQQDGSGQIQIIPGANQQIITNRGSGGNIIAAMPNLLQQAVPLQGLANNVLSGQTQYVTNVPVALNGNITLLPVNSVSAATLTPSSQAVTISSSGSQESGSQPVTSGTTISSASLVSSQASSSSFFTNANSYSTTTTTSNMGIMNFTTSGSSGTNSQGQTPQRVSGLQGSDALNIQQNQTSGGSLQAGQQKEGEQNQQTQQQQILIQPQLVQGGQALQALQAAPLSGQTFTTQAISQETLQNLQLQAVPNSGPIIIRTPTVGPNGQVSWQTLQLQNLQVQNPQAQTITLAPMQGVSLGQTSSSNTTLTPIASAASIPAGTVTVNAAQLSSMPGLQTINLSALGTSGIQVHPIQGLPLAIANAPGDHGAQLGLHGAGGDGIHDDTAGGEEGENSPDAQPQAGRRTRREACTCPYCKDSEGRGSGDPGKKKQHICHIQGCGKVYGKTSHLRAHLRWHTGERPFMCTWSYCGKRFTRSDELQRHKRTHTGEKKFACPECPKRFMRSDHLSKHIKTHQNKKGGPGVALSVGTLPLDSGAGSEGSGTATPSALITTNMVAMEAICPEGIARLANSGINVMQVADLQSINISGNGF

The nature of assay [15]: ATG_SREBP_CIS: Attagene CIS-FACTORIAL HepG2 Assay for human Sterol Regulatory Element Binding (SREBP) (AID 2282962). The following applies: HepG2 Attagene cis-factorial SREBP reporter, mRNA; actives raise or lower the signal. The method, boiled down: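 Readout: fluorescent reporter-transcript peaks resolved by capillary electrophoresis after RT-PCR. Cells were human HepG2 carrying transfected cis-promoter reporter constructs, dosed for 24 h. Gain or loss of signal was fitted against DMSO controls.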

Assay [16] concerns the target Signal transducer and activator of transcription 3 (Homo sapiens) (UniProt P40763). Put plainly: ATG_STAT3_CIS: Attagene CIS-FACTORIAL HepG2 Assay for human Signal Transducer and Activator of Transcription 3 (STAT3) (AID 2282963). Particulars: HepG2, Attagene cis-factorial STAT3 reporter transcription; actives raise or lower the signal. The method in brief:
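Cis-factorial format: endogenous transcription factors in HepG2 drive transfected reporter units. After 24 h treatment, reporter RNA was reverse-transcribed, amplified, FAM-labelled and HpaI-digested before CE analysis; activity scored in both directions against DMSO.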

Assay [17] in a line: ATG_TA_CIS: Attagene CIS-FACTORIAL HepG2 Assay for human TA Basal Promoter (AID 2282964). The following applies: HepG2 Attagene CIS-factorial TA basal promoter reporter; actives raise or lower the signal. The method, boiled down:
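Steps: transfect HepG2 with MRTUs; dose 24 h; isolate RNA, DNase-treat, reverse-transcribe; PCR and FAM-label reporter cDNA; digest with HpaI 2h at 37 C; run capillary electrophoresis. Activity fitted both directions against DMSO.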

Assay [18] concerns the target Hepatocyte nuclear factor 6 (Homo sapiens) (UniProt Q9UBC0). Nature of the assay: ATG_HNF6_CIS: Attagene CIS-FACTORIAL HepG2 Assay for human Hepatocyte Nuclear Factor 6 (HNF6) (AID 2282952). Particulars: HepG2 Attagene cis-factorial HNF6 reporter transcription; actives raise or lower the signal. The method, boiled down: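 Using cis-element reporters in HepG2 liver cells, the assay tracks endogenous factor-driven transcription 24 h post-dosing. Signal comes from 6-FAM-labelled, HpaI-digested RT-PCR fragments, with gain or loss scored against DMSO.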

Activity calls are given as the source filed them. How the source made its calls: active means hit-call score of the fitted dose curve at least 0.9, where 1 is the maximum; inactive means score below 0.9.

Sequence of Hypoxia-inducible factor 1-alpha (Homo sapiens) (Q16665 whole entry, looked up): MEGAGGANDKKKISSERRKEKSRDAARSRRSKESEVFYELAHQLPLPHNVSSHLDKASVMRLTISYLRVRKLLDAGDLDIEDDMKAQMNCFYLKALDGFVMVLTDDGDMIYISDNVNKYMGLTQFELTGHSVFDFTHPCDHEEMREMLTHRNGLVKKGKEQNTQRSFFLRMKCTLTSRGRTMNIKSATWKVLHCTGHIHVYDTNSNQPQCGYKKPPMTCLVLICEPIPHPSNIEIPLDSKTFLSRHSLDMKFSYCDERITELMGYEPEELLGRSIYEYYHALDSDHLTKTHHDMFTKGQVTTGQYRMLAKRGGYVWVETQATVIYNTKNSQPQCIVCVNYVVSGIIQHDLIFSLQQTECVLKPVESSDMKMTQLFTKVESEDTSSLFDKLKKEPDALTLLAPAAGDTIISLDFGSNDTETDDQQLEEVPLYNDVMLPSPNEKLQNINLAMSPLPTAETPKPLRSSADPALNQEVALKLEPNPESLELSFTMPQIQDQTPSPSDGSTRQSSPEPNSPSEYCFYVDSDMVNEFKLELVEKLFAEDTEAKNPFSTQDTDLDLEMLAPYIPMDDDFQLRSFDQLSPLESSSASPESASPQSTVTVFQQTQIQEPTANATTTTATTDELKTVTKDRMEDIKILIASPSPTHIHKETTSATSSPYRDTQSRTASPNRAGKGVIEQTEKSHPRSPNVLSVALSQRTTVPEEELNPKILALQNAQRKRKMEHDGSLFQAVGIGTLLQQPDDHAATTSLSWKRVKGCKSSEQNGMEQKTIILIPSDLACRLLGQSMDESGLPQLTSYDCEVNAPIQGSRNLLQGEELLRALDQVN
Sequence of Heat shock factor protein 1 (Homo sapiens) (Q00613 whole entry, looked up, the tested form may be a part): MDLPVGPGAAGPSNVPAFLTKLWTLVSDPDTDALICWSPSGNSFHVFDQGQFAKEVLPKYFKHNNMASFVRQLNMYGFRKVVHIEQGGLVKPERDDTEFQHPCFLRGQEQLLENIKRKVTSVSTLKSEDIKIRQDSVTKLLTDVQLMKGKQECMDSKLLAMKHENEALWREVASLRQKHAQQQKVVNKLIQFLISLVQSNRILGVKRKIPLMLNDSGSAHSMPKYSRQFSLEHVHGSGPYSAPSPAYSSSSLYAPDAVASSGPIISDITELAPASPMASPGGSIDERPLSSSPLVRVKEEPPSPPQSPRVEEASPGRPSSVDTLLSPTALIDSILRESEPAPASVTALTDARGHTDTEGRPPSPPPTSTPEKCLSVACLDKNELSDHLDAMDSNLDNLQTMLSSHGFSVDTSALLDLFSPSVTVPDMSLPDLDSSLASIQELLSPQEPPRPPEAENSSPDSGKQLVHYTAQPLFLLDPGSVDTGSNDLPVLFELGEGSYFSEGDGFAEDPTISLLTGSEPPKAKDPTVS
Sequence of Paired box protein Pax-6 (Homo sapiens) (P26367 whole entry, looked up): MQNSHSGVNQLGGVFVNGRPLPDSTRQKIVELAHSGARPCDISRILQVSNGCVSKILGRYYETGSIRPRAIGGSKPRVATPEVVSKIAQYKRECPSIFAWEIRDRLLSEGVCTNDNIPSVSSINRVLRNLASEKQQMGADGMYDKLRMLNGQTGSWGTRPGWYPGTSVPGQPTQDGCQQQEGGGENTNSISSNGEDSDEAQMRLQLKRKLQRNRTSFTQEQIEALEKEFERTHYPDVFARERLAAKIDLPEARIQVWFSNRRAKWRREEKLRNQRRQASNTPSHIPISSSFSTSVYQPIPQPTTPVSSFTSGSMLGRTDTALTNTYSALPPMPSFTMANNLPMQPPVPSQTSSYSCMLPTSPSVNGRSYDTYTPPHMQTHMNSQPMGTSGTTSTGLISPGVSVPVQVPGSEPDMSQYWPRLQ
Sequence of Hepatocyte nuclear factor 6 (Homo sapiens) (Q9UBC0 whole entry, looked up, the tested form may be a part): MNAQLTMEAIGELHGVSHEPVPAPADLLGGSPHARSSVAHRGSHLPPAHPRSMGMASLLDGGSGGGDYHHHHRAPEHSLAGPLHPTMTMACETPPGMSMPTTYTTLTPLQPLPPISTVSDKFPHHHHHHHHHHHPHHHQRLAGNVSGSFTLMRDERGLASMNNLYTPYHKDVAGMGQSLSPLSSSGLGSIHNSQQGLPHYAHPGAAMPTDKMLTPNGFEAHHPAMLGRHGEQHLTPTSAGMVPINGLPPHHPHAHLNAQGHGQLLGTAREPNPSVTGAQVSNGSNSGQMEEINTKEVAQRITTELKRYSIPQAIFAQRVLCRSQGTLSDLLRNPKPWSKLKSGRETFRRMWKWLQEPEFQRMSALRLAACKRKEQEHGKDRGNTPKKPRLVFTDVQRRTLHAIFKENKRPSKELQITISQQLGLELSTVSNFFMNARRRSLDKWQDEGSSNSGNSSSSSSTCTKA
Sequence of Signal transducer and activator of transcription 3 (Homo sapiens) (P40763 whole entry, looked up): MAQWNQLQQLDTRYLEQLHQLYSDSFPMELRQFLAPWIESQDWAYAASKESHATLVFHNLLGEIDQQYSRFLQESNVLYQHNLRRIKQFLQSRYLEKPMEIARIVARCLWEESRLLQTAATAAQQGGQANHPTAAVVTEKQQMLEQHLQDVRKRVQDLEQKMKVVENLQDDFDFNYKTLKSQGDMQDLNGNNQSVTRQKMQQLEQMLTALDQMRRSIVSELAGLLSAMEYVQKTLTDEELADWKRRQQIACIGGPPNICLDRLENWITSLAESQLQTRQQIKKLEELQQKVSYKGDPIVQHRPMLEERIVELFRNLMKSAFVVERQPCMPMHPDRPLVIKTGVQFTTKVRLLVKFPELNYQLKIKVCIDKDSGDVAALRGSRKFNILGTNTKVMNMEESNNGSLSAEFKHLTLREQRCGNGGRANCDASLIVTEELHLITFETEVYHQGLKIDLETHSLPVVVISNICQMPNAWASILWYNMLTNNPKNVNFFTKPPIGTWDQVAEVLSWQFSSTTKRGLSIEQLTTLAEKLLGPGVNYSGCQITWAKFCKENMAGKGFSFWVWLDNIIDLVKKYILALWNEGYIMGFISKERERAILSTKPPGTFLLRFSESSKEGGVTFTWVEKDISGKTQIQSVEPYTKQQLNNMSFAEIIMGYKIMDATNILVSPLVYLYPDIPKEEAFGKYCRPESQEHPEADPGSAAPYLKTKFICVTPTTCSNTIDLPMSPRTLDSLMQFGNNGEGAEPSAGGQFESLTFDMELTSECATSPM

Take `COc1cc(OC)c2ccc(=O)oc2c1`: the compound was classed as inactive in assay [1], in assay [2], in [3], in assay [4], in assay [5] and in assay [6]. Besides, the call in [7], in assay [8], in assay [9], in assay [10], in [11] and in assay [12] was inactive. In addition, the compound was called inactive in [13], in assay [14], in [15], in [16] and in [17].

`N#CCCCC(C#N)CCC#N` (stereo not drawn): the compound was called inactive in [1], in assay [2], in assay [3], in assay [4], in assay [5] and in assay [18]. Moreover, the compound was called inactive in assay [6], in assay [7], in assay [9], in assay [10], in assay [11] and in [12]. Moreover, the compound was called inactive in assay [13], in assay [14], in assay [15] and in assay [17].

As a reminder, the AC50 is the midpoint of the concentration-response curve, whichever way the signal moves. For the compound `CC(=O)OC(C)(C)C1CC=C(C)CC1` (stereo not drawn), the compound was classed as inactive in assay [1], in assay [2], in assay [3], in assay [4], in assay [5] and in [18]. Moreover, the compound was classed as inactive in [6], in [7], in assay [9], in assay [11], in assay [12] and in [13]. The result in [14], in assay [15], in assay [16] and in [17] was inactive. For the same compound, the AC50 in [10] is 36.9 µM (active).

Turning to `CC(=O)Oc1c(C)c(C)c2c(c1C)CC[C@@](C)(CCC[C@H](C)CCC[C@H](C)CCCC(C)C)O2`, the compound was classed as inactive in [1], in [2], in assay [3], in assay [4], in assay [5] and in assay [18]. Further, the compound was called inactive in [6], in [7], in assay [9], in [10], in assay [11] and in assay [12]. In addition, the compound was called inactive in assay [13], in [14], in assay [15] and in assay [17].

`CCCCCCCCCOS(=O)(=O)O`: the outcome in [1], in assay [2], in [3], in assay [4], in assay [5] and in assay [6] was inactive. Also, the result in assay [7], in assay [8], in assay [10], in assay [13], in [14] and in assay [15] was inactive. For the same compound, the compound was classed as inactive in [16] and in assay [17].

As to `CC(=O)Nc1cc(S(=O)(=O)O)cc2cc(S(=O)(=O)O)c(N=Nc3ccccc3)c(O)c12`, the result in assay [1], in assay [2], in assay [3], in assay [4], in assay [5] and in assay [18] was inactive. Besides, the compound was classed as inactive in assay [6], in assay [7], in assay [9], in assay [10], in assay [12] and in assay [13]. The result in assay [14], in [15] and in [17] was inactive.

`CN(C)C(=O)Nc1ccccc1`: the call in [1], in assay [2], in [3], in [4], in assay [5] and in assay [6] was inactive. Moreover, the compound was called inactive in assay [7], in [8], in assay [9], in [11], in assay [12] and in assay [13]. In addition, the compound was classed as inactive in [14], in assay [15], in assay [16] and in assay [17]. Moreover, the AC50 in [10] is 26.5 µM (active).

With `CCCCCCCCCCCCS`, the outcome in assay [1], in assay [2], in [3], in assay [4], in [5] and in [18] was inactive. Further, the outcome in assay [6], in [7], in assay [8], in assay [11], in [12] and in assay [13] was inactive. For the same compound, the call in assay [16] and in assay [17] was inactive. The concentration at half-maximal activity (AC50) in assay [10] and in [15] was 33.4 µM (active) in each case.

With `CCOC(=O)CC1(C)OCC(C)O1` (stereo not drawn), the call in [1], in [2], in assay [3], in assay [4], in [5] and in assay [18] was inactive. The outcome in assay [6], in assay [7], in assay [10], in assay [11], in assay [12] and in [13] was inactive. The result in assay [15], in [16] and in [17] was inactive.

These data come from PubChem BioAssay (EPA / NIEHS).
